Most compounds without a hit are left out; they make up all but 4.1% or so of the library.
DAX1 inh-1: inhibitors of human orphan nuclear receptor DAX1 (NR0B1); P51843; HEK293 Gal4-DAX1 luciferase reporter, luminescence; inhibition, % at 6.75 µM; actives 0.99% (n = 340,000); AID 504766;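 active means inhibition above the mean over all tested compounds plus 3 SD, cut at about 4.2% in these data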;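 further: 0% = DAX1-transfected cells with DMSO and 100% = empty-vector control cells with DMSO; inhibition shows as a rise in luminescence from relieved DAX1 repression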
Target sequence (P51843 207-470 limits assumed): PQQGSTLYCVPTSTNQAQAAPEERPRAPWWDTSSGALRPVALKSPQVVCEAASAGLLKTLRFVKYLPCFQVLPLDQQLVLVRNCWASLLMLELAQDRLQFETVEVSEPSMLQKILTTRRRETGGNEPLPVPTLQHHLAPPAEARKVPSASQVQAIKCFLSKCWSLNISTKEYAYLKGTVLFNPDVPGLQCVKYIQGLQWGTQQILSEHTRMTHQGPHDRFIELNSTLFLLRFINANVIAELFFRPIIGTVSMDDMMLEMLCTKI
hgDAF-12 ag: hgDAF-12 agonism, primary luciferase screen; HEK293 GAL4-hgDAF12 UAS-luciferase reporter, agonist luminescence; normalized to butyrate control; activation, % at 6.8 µM; actives 1.8% (n = 370,000); AID 687014;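 active means activation above a cutoff set at the mean of all screened compounds plus 3 SD, cut at about 10% in these data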;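 further: 0% = DMSO wells and 100% = sodium butyrate wells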
ssDAF-12 act: S. stercoralis DAF-12 activation, primary screen | activation, % at 6.8 µM | actives 1% (n = 370,000) | HEK293 ssDAF-12/GRIP1 lit1-tk-luc reporter, luminescence; % of 3 µM dafachronic acid response;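 active means activation above the mean over all tested compounds plus 3 SD, cut at about 0.9% in these data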;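 further: 0% = DMSO-only wells and 100% = 3 µM delta7-dafachronic acid wells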
hcDAF-12 act: activators of H. contortus DAF-12 nuclear receptor; HEK293 hcDAF-12 lit1-tk-luc reporter, luminescence; 0% DMSO, 100% Δ7-dafachronic acid; activation, % at 6.8 µM; actives 1.4% (n = 370,000); AID 652067;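 active means activation above the mean of all tested compounds plus 3 SD, cut at about 5.5% in these data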;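 further: 100% = response to 3 µM Δ7-dafachronic acid high control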
DAX1 inh-2: DAX1 (NR0B1) inhibition, primary screen; AID 652010; HEK293T StAR-luciferase reporter, SF-1/DAX-1 repression relief; actives 1.1% (n = 370,000); inhibition, % at 6.8 µM;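 active means inhibition above the mean over all tested compounds plus 3 SD, cut at about 3.6% in these data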;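 further: 0% = DAX-1 cells with DMSO and 100% = cells lacking DAX-1 with DMSO; higher inhibition means more luminescence from relief of DAX-1 repression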
An asterisk follows results filed as active.

COc1ccc(C(=O)[C@H]2[C@H]3C(=O)N(c4ccc(C)cc4)C(=O)[C@H]3C3C=CC=NN32)cc1 (some centres undefined) was read as hgDAF-12 ag -2, ssDAF-12 act -2, hcDAF-12 act 1 and DAX1 inh-2 1.
Screening COc1cccc(NC(=O)C(C)OC(=O)c2n[nH]c3ccccc23)c1 (centres undefined) returned DAX1 inh-1 0, hgDAF-12 ag 11*, ssDAF-12 act 0, hcDAF-12 act 1 and DAX1 inh-2 -1.
`CC1CCC(NC(=O)Cn2ncc3ccccc32)CC1` (centres undefined) gave DAX1 inh-1 6.5*, hgDAF-12 ag 2, ssDAF-12 act 0, hcDAF-12 act 2 and DAX1 inh-2 1.
`CCOC(=O)CN/C=C(\C#N)c1ccccc1` gave DAX1 inh-1 5.4*, hgDAF-12 ag -4, ssDAF-12 act -1, hcDAF-12 act -1 and DAX1 inh-2 0.
For COc1ccc(C(=O)CC(=O)c2ccccc2)cc1 the results were hgDAF-12 ag 11*, ssDAF-12 act 0, hcDAF-12 act 4 and DAX1 inh-2 1.
For Cc1cc(C(=O)Nc2ccc(C)c(S(=O)(=O)N3CCOCC3)c2)c(C)o1 the results were DAX1 inh-1 -1, hgDAF-12 ag 0, ssDAF-12 act -2, hcDAF-12 act -1 and DAX1 inh-2 -1.
Screening O=S(=O)(c1ccccc1)N1CCCc2nc(-c3ccc(Br)cc3)ccc21 returned hgDAF-12 ag 0, ssDAF-12 act -1, hcDAF-12 act 0 and DAX1 inh-2 0.
CC(NC(=O)c1ccccc1F)C(=O)O (centres undefined) was read as DAX1 inh-1 0, hgDAF-12 ag 1, ssDAF-12 act -1, hcDAF-12 act -1 and DAX1 inh-2 -1.
For O=S(=O)(Nc1nc2ccccc2nc1NCc1ccco1)c1ccc(Cl)cc1 the results were DAX1 inh-1 0, hgDAF-12 ag 1, ssDAF-12 act -1, hcDAF-12 act 0 and DAX1 inh-2 0.
Screening COc1ccc(NC(=O)c2cnc3sccn3c2=O)cc1 returned DAX1 inh-1 0, hgDAF-12 ag 8, ssDAF-12 act 0.9*, hcDAF-12 act 5 and DAX1 inh-2 2.
For COc1cccc(-c2cc(NC=O)c3ncc(-c4ccc(C(C)=O)cc4)n3c2)c1 the results were hgDAF-12 ag 11*, ssDAF-12 act 0, hcDAF-12 act 5 and DAX1 inh-2 -5.
`CCCCOc1ccc(C(=O)NC2CCCCN(C(C)C)C2=O)cc1` (centres undefined) gave hgDAF-12 ag 3, ssDAF-12 act 0, hcDAF-12 act -4 and DAX1 inh-2 -2.
O=C(CCCc1ccccc1)c1ccccc1 was read as DAX1 inh-1 4.9*, hgDAF-12 ag 6, ssDAF-12 act -1, hcDAF-12 act 5.6* and DAX1 inh-2 2.
For O=C(Nc1ccsn1)c1ccc(Cl)cc1Cl the results were DAX1 inh-1 4.5*, hgDAF-12 ag 12*, ssDAF-12 act -1, hcDAF-12 act 1 and DAX1 inh-2 0.
For CC(=O)c1cc(-c2ccc3nonc3c2)c(=O)n2c1CCC2 the results were hgDAF-12 ag -3, ssDAF-12 act -1, hcDAF-12 act -1 and DAX1 inh-2 -1.
`Cc1ccc(C(=O)/C=C/C(=O)c2ccc(C)cc2)cc1` gave DAX1 inh-1 0, hgDAF-12 ag 2, ssDAF-12 act -1, hcDAF-12 act -1 and DAX1 inh-2 -1.
For Brc1ccccc1/C=N/Nc1ccccn1 the results were DAX1 inh-1 1, hgDAF-12 ag 9, ssDAF-12 act 0, hcDAF-12 act 4 and DAX1 inh-2 0.
Screening Cc1ccc(OCC(=O)N2CCCc3ccccc32)cc1 returned DAX1 inh-1 1, hgDAF-12 ag 2, ssDAF-12 act -1, hcDAF-12 act 0 and DAX1 inh-2 0.
Screening O=C(CNS(=O)(=O)c1ccccc1)N1CCN(c2ncccn2)CC1 returned hgDAF-12 ag 1, ssDAF-12 act 0, hcDAF-12 act -1 and DAX1 inh-2 0.
Screening Cc1cc(C2=NNC(=Nc3ccccc3)SC2)c(C)n1C returned DAX1 inh-1 5.4*, hgDAF-12 ag 8, ssDAF-12 act 1, hcDAF-12 act 2 and DAX1 inh-2 1.
`CCOC(=O)Cn1cc(CN2C(C(=O)OC)CN(CCO)CCS2(=O)=O)nn1` (centres undefined) gave hgDAF-12 ag 1, ssDAF-12 act 0, hcDAF-12 act 4 and DAX1 inh-2 0.
Cc1nc(CNC(=O)c2cc(COc3c(F)cccc3F)on2)cs1 was read as DAX1 inh-1 6.3*, hgDAF-12 ag -1, ssDAF-12 act -2, hcDAF-12 act 1 and DAX1 inh-2 0.
Screening O=C(Nc1ccccc1)Nc1ccc(Br)c(Cl)c1 returned DAX1 inh-1 -1, hgDAF-12 ag 12*, ssDAF-12 act -1, hcDAF-12 act 6.5* and DAX1 inh-2 0.
Cc1ccc(CNC(=O)c2ccc[nH]2)cc1 was read as DAX1 inh-1 5.6*, hgDAF-12 ag 2, ssDAF-12 act -1, hcDAF-12 act -2 and DAX1 inh-2 1.
For CCCC(=O)NC(=S)Nc1nc(-c2ccc(OC)cc2)cs1 the results were DAX1 inh-1 4.7*, hgDAF-12 ag 8, ssDAF-12 act 0, hcDAF-12 act 3 and DAX1 inh-2 1.
`O=C(Nc1nc2ncccn2c1-c1ccc(C(F)(F)F)cc1)C1CC1` gave hgDAF-12 ag 2, ssDAF-12 act -1, hcDAF-12 act 2 and DAX1 inh-2 -1.
For Cc1ccc(NC(=O)CCNC(=O)c2ccccc2Cl)nc1 the results were DAX1 inh-1 3, hgDAF-12 ag -1, ssDAF-12 act -1, hcDAF-12 act 1 and DAX1 inh-2 -1.
For O=C(Nc1ccc2ncccc2c1)c1ccccc1Br the results were DAX1 inh-1 2.
For CNc1cncc(-c2ccc(OC)c(OC)c2)n1 the results were hgDAF-12 ag 11*, ssDAF-12 act 3.4*, hcDAF-12 act -1 and DAX1 inh-2 1.
CC(C)(C)OC(=O)N1CCC(N[C@@H](Cc2c[nH]c3ccccc23)C(=O)NCC(c2ccccc2)c2ccccc2)(C(=O)NC2CCCCC2)CC1 was read as hgDAF-12 ag -1, ssDAF-12 act -2 and hcDAF-12 act 2.
Screening Cc1nc2ccccn2c1/C(O)=C1\C(=O)C(=O)N(CCN(C)C)C1c1ccco1 (centres undefined) returned DAX1 inh-1 5.2*, hgDAF-12 ag 2, ssDAF-12 act -1, hcDAF-12 act 2 and DAX1 inh-2 0.
For NC(=O)c1c(N)[nH]c(C(=O)c2ccccc2)c1-c1ccccc1Cl the results were hgDAF-12 ag 0, ssDAF-12 act -1, hcDAF-12 act 0 and DAX1 inh-2 1.
